Experimental findings from PubChem BioAssay (EPA / NIEHS) are described below.

Records with an inconclusive call do not appear. Activity calls are given as the source filed them. The calls were made as follows: active = hit-call score of the fitted dose curve at least 0.9, where 1 is the maximum; inconclusive = response in the unintended direction; inactive = score below 0.9.

The target in the assay is human Thyroid Receptor alpha (THRa1), THRA (gene 7067) (UniProt P10827). Description: ATG_THRa1_TRANS: Attagene TRANS-FACTORIAL HepG2 Assay for human Thyroid Receptor alpha (THRa1) (AID 2283014). As to the method: ATG_TRANS is a cell-based, multiplexed-readout assay that uses HepG2, a human liver cell line, with measurements taken at 24 hours after chemical dosing in a 24-well plate.ATG_THRa1_TRANS is one of 30 assay component(s) measured or calculated from the ATG_TRANS assay. It is designed to make measurements of mRNA induction, a form of inducible reporter, as detected with fluorescence intensity signals by Reverse transcription polymerase chain reaction (RT-PCR) and Capillary electrophoresis technology.Data from the assay component ATG_THRa1_TRANS was analyzed into 1 assay endpoint. This assay endpoint, ATG_THRa1_TRANS, was analyzed in the positive analysis fitting direction relative to DMSO as the negative control and baseline of activity. Using a type of inducible reporter, measures of mRNA for gain-of-signal activity can be used to understand the reporter gene at the transcription factor-level as they relate to the gene THRA. Furthermore, this assay endpoint can be referred to as a primary readout, because this assay has produced multiple assay endpoints where this one serves a reporter gene function. To generalize the intended target to other relatable targets, this assay endpoint is annotated to the nuclear receptor intended target family, where the subfamily is non-steroidal.
Sequence of human Thyroid Receptor alpha (THRa1), THRA (gene 7067) (P10827 whole entry, looked up): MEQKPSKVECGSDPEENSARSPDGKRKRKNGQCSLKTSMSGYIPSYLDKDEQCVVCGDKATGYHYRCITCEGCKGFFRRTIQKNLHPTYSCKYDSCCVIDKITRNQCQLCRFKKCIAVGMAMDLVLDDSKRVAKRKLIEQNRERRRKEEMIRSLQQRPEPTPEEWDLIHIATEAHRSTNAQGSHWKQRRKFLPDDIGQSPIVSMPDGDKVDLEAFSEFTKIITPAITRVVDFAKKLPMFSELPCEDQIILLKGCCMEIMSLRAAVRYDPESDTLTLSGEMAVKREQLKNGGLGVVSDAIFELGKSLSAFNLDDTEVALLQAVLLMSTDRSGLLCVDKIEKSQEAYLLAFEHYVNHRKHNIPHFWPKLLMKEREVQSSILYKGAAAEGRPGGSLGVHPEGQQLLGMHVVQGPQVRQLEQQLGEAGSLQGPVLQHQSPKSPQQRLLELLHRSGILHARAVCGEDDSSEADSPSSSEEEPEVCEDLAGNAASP
Human liver HepG2 cells are transiently transfected with multiple reporter transcription units (MRTUs) in 6-well plates using FuGene 6 reagent (Roche; 3 ml FuGene/1 mg DNA). The MRTU constructs are regulated by a cis-regulating element (promoter). […] A major difference between the CIS and TRANS system is that in CIS activities of endogenous TFs are measured, whereas the TRANS assay evaluates changes in activities of exogenous, chimeric NR-Gal4 proteins. […] At the end of 24 hour incubation, total RNA was isolated using TriZol reagent (Invitrogen). The isolated RNA is then reverse-transcribed using oligo(dT) primer and Mo-MLV reverse transcriptase (Invitrogen) with DNAse I (Ambion) treatment for 30 min. The one-tenth of the produced cDNA was amplified by PCR using Taq DNA polymerase (Invitrogen) and two reporter sequence-specific primers. The PCR products were fluorescently labeled by primer extension with 6-arboxyfluorescein (6-FAM) 5'-labeled reporter sequence-specific primer (2 min at 95 C, 20 s at 68 C and 10 min at 72 C) and these products were digested with 5U of HpaI (New England Biolabs) for 2h at 37 C. The fragments were purified using Qiaquick PCR columns (Qiagen), analyzed on an ABI 3130xL genetic analyzer (Applied Biosystems) with peak positions identified by using a set of X-rhodamine (ROX)-labeled MapMarker1000 molecular weight standards (BioVentures). The raw capillary electrophoresis data was processed using Attagraph software (Attagene).
`CCC(Br)(CC)C(=O)NC(N)=O`: the result was inactive.

With `COC(C)(C)CCC[C@H](C)C/C=C/C(C)=C/C(=O)OC(C)C`, the molecule was classed as inactive. The same measure for `CNC(=O)Oc1cc(C)c(SC)c(C)c1`: “inactive”; for `CC(C)C#N`: “inactive”; for `N#CC(c1ccccc1)c1ccccc1`: “inactive”.

For `Nc1ccccc1`, the molecule was called inactive. As for `CN(C)CCC#N`, the entry is “inactive”; as for `CC1CCC(=O)O1` (stereo not given), “inactive”; as for `CCCCOC(=O)CCC(=O)OCCCC`, “inactive”. The same measure for `C[C@]12CC[C@H](O)C[C@H]1CC[C@@H]1[C@@H]2C[C@@H](O)[C@]2(C)[C@@H](C3=CC(=O)OC3)CC[C@]12O`: “inactive”. The same measure for `O=c1[nH]c(Cl)c(Cl)cc1Cl`: “inactive”; for `O=C(O)CCl`: “inactive”; for `Oc1ccc(C2(c3ccc(O)cc3)c3ccccc3-c3ccccc32)cc1`: “inactive”.

Take `CCC[N+](=O)[O-]`: the call was inactive. The same measure for `C[N+](C)(C)CC(=O)[O-]`: “inactive”; for `CCN(CC)C(=S)S`: “inactive”. Take `CN1C[C@H](C(=O)N[C@]2(C)O[C@@]3(O)[C@@H]4CCCN4C(=O)[C@H](Cc4ccccc4)N3C2=O)C=C2c3cccc4[nH]cc(c34)C[C@H]21`: the molecule was called inactive.

On to `[Cl-].[Cl-].[Cl-].[Yb+3]`, for which the call was inactive. In the case of `CSc1nc(N=[N+]=[N-])nc(NC(C)C)n1`, the molecule was classed as inactive.

Regarding `O=P(O)(Oc1ccccc1)Oc1ccccc1`, the molecule was classed as inactive. As for `N#Cc1cc(I)c(O)c(I)c1`, the entry is “inactive”.

In the case of `Nc1ccc(Cl)c(Cl)c1`, the call was inactive. As for `CC1(C)[C@H](C(=O)O[C@H](C#N)c2cccc(Oc3ccccc3)c2)[C@@H]1C=C(Br)Br`, the entry is “inactive”; as for `O=C1Nc2ccc(Cl)cc2C(c2ccccc2)=NC1O` (stereo not given), “inactive”; as for `C[N+](=O)[O-]`, “inactive”. As to `CCNCC`, the molecule was classed as inactive.

On to `C=Cc1cccc(CCl)c1`, for which the outcome was inactive. As for `Oc1ccc(Cl)cc1`, the entry is “inactive”. Take `NNc1ccccc1`: the outcome was inactive. As for `Cc1ccc(N(SC(F)(Cl)Cl)S(=O)(=O)N(C)C)cc1`, the entry is “inactive”; as for `COC(=O)COc1ccc(Cl)cc1Cl`, “inactive”. As for `O=S(=O)(O)O`, the entry is “inactive”; as for `Nc1ccccc1C(=O)OCCc1ccccc1`, “inactive”. On to `O=S(=O)(c1ccccc1)c1ccccc1`, for which the result was inactive.

For `CCC(=O)c1ccc(Cl)cc1`, the call was inactive. The same measure for `C[C@]12CC[C@H]3[C@@H](CC[C@@]45O[C@@H]4C(O)=C(C#N)C[C@]35C)[C@@H]1CC[C@@H]2O`: “inactive”; for `O=C(O)c1cc[c]([Hg][Cl])cc1`: “inactive”; for `O=[N+]([O-])c1cc([N+](=O)[O-])c2ccccc2c1`: “inactive”. The same measure for `c1ccc(Nc2ccc3ccccc3c2)cc1`: “inactive”. The same measure for `Cl/C=C\CCl`: “inactive”.
